Assay results as given in the supplement of paper PMC10849652.
Targets with a hit are over-represented here; the source holds about 8,800 in all. About 0.5% of all pairs of compound and target were hits.

What was measured:
Test in all cases: log2 fold change, soluble protein after heating vs DMSO (PISA); higher = thermal stabilisation; K562 lysate, 10 uM; active = over 0.2 and 3.5 SD of the protein, either way, in both replicates (recomputed)
erlotinib = compound: C#Cc1cccc(Nc2ncnc3cc(OCCOC)c(OCCOC)cc23)c1 [erlotinib]
Method in brief: (§1)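 The values are log-two fold changes in thermal stability compared with solvent controls and come from duplicates. They were obtained by TMTpro 16plex LC-MS/MS, with channel sums equalised, on the supernatant after 21,000xg for 90 min. That supernatant came from crude K562 extract at 1 mg/mL protein treated with 10 μM compound for 30 min, heated for 3 min across 48°C-58°C, pooled and brought to 0.5% NP-40 at 4°C.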

[1] = compound: C/C(=N\NC(=O)C1=CC(=CC=C1)S(=O)(=O)N2CCOCC2)/C3=C(C=CC(=C3)Cl)O
Method in brief: as §1

[2] = compound: C1=CC(=CC=C1C2=NC3=C(N2)C=C(C=C3)C(=O)N)OC4=CC=C(C=C4)Cl
Method in brief: as §1

[3] = compound: C1=CC2=C(C=CC(=C2)/C=C\3/C(=O)NC(=NCC4=CC=CS4)S3)N=C1
Method in brief: as §1

[4] = compound: C1=CC2=NC=CN=C2C=C1/C=C/3\C(=O)NC(=O)S3
Method in brief: as §1

[5] = compound: C1=CC=C(C=C1)C2=NC(=C(N2)C3=CC=NC=C3)C4=CC(=C(C=C4)Cl)O
Method in brief: as §1

[6] = compound: C1=CC=C2C(=C1)C3=NNC4=CC=CC(=C43)C2=O
Method in brief: as §1

[7] = compound: C1CCN(C1)C(=O)NC2=CC=CC(=C2)NC3=NC=C(C(=N3)NCCC4=CN=CN4)Br
Method in brief: as §1

[8] = compound: C1CN(CCC1(CC2=CC=C(C=C2)Cl)N)C3=NC=NC4=C3C=CN4
Method in brief: as §1

IRAK-1-4 Inhibitor I = compound: C1COCCN1CCN2C3=CC=CC=C3N=C2NC(=O)C4=CC(=CC=C4)[N+](=O)[O-] [IRAK-1-4 Inhibitor I]
Method in brief: as §1

ibrutinib = compound: C=CC(=O)N1CCC[C@@H](n2nc(-c3ccc(Oc4ccccc4)cc3)c3c(N)ncnc32)C1 [ibrutinib]
Method in brief: as §1

[9] = compound: CC(=O)c1cnc2ccc(-c3cc(Cl)c(O)c(Cl)c3)nc2c1N[C@H]1CC[C@H](CN(C)C)CC1
Method in brief: as §1

ralimetinib = compound: CC(C)(C)Cn1c(N)nc2ccc(-c3[nH]c(C(C)(C)C)nc3-c3ccc(F)cc3)nc21 [ralimetinib]
Method in brief: as §1

[10] = compound: CC(C)(O)CC(=O)NCCn1ccc2ncnc(Nc3ccc(Oc4cccc(C(F)(F)F)c4)c(Cl)c3)c21
Method in brief: as §1

[11] = compound: CC(C)C1=C2N=C(C=C(N2N=C1)NCC3=CC=CC=C3)NCCCCCCN
Method in brief: as §1

[12] = compound: CC1=C(C(CC(=O)N1)C2=CC=C(C=C2)C(F)(F)F)C(=O)NC3=C(C=C4C(=C3)C=NN4)F
Method in brief: as §1

[13] = compound: CC1=C(C2=C(C=C1)C(=O)C3=CC=CC=C3N2CCCN)C
Method in brief: as §1

[14] = compound: CC1=C(C=C(C=C1)NC(=O)C2=CC(=CC=C2)C(C)(C)C#N)NC3=CC4=C(C=C3)N=CN(C4=O)C
Method in brief: as §1

[15] = compound: CC1=C(C=C(C=C1)NC(=O)C2=CC(=CC=C2)N(C)C)NC(=O)C3=CC=C(C=C3)O
Method in brief: as §1

[16] = compound: CC1=CC=C(C=C1)SC2=C3C=C(SC3=CN=C2)C(=O)N
Method in brief: as §1

Measured: log2 fold change

WDR77 (UniProt Q9BQA1)
UniProt Q9BQA1, sequence (Q9BQA1 whole entry, looked up): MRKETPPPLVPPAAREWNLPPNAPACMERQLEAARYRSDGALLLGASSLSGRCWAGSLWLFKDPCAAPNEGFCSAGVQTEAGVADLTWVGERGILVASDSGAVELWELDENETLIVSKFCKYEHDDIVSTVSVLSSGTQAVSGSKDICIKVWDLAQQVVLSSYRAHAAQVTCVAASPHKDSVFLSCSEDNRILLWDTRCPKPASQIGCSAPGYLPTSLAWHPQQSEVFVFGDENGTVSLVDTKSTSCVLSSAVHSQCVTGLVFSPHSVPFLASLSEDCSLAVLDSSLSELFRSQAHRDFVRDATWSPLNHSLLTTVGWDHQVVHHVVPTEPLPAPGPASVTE
inactive: erlotinib -0.008 | [1] -0.073 | [2] -0.018 | [3] 0.025 | [4] -0.021 | [5] -0.009 | [6] 0.011 | [7] 0.004 | [8] 0.014 | IRAK-1-4 Inhibitor I 0.002 | ibrutinib 0.016 | [9] 0.022 | ralimetinib 0.031 | [10] 0.024 | [11] -0.012 | [12] -0.022 | [13] -0.004 | [14] 0.007 | [15] -0.01 | [16] 0.032

UNC45A (UniProt Q9H3U1)
inactive: erlotinib 0.016 | [1] 0.014 | [2] -0.039 | [3] -0.006 | [4] 0.001 | [5] -0.024 | [6] -0.037 | [7] -0.015 | [8] -0.002 | IRAK-1-4 Inhibitor I -0.001 | ibrutinib 0.002 | [9] -0.008 | ralimetinib 0.03 | [10] -0.012 | [11] -0.009 | [12] -0.007 | [13] 0.002 | [14] 0.004 | [15] 0.002 | [16] -0.007

YTHDC2 (UniProt Q9H6S0)
UniProt Q9H6S0, sequence (Q9H6S0 whole entry, looked up): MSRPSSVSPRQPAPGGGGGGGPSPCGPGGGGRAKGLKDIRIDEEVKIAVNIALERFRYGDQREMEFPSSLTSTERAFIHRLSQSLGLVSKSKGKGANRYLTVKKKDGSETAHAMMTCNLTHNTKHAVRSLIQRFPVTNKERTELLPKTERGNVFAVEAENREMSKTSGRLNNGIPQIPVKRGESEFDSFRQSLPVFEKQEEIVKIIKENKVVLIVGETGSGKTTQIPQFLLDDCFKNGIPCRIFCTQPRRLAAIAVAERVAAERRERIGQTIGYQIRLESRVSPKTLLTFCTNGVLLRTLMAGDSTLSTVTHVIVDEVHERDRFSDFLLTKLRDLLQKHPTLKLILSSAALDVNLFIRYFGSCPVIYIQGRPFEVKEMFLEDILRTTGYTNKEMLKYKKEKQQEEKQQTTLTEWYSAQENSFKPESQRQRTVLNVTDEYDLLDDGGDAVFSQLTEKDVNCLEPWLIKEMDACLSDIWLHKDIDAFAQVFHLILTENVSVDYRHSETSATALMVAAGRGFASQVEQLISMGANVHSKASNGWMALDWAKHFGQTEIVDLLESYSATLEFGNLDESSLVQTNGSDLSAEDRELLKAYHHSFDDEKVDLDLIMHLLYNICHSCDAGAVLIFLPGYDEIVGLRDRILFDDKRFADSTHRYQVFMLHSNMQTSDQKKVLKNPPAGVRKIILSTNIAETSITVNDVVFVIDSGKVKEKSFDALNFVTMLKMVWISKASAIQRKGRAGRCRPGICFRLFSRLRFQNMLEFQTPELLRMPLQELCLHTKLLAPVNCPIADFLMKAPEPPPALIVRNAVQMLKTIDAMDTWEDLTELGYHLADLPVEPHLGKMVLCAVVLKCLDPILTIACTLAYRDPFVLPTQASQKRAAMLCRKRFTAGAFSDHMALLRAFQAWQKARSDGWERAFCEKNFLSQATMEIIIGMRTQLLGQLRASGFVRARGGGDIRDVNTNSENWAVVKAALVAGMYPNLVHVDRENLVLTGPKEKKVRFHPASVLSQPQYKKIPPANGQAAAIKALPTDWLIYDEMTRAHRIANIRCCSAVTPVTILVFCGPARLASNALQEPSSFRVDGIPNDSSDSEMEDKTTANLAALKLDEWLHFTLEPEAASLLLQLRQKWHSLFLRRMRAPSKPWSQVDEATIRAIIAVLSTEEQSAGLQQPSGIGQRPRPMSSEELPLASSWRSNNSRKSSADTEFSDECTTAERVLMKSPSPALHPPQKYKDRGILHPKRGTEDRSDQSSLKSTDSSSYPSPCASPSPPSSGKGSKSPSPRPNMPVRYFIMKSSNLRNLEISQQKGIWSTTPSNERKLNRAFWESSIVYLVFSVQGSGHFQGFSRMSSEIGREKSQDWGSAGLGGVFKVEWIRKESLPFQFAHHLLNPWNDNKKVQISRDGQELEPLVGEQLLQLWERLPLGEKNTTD
inactive: erlotinib -0.008 | [1] 0.065 | [2] 0.012 | [3] 0.027 | [4] 0.02 | [5] -0.001 | [6] 0.074 | [7] -0.019 | [8] 0.029 | IRAK-1-4 Inhibitor I 0.002 | ibrutinib 0.003 | [9] 0.009 | ralimetinib 0.061 | [10] 0.021 | [11] 0.013 | [12] 0.003 | [13] -0.023 | [14] -0.003 | [15] 0.019 | [16] -0.018

YRDC (UniProt Q86U90)
UniProt Q86U90, sequence (Q86U90 whole entry, looked up): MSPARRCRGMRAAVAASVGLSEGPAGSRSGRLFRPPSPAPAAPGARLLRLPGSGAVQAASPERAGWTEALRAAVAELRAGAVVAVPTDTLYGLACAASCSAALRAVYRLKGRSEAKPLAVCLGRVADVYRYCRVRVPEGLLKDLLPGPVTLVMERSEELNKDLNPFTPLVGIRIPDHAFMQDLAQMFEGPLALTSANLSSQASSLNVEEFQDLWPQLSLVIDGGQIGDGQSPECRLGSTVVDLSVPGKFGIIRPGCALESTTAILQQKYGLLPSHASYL
inactive: erlotinib 0.009 | [1] 0.03 | [2] -0.001 | [3] -0.018 | [4] -0.021 | [5] 0.036 | [6] 0.081 | [7] -0.065 | [8] 0.006 | IRAK-1-4 Inhibitor I -0.02 | ibrutinib 0.01 | [9] -0.002 | ralimetinib 0.025 | [10] -0.012 | [11] 0.027 | [12] -0.006 | [13] -0.015 | [14] 0.021 | [15] 0.007 | [16] 0.008

USP10 isoform 2 (UniProt Q14694)
UniProt Q14694, sequence (Q14694 whole entry, looked up): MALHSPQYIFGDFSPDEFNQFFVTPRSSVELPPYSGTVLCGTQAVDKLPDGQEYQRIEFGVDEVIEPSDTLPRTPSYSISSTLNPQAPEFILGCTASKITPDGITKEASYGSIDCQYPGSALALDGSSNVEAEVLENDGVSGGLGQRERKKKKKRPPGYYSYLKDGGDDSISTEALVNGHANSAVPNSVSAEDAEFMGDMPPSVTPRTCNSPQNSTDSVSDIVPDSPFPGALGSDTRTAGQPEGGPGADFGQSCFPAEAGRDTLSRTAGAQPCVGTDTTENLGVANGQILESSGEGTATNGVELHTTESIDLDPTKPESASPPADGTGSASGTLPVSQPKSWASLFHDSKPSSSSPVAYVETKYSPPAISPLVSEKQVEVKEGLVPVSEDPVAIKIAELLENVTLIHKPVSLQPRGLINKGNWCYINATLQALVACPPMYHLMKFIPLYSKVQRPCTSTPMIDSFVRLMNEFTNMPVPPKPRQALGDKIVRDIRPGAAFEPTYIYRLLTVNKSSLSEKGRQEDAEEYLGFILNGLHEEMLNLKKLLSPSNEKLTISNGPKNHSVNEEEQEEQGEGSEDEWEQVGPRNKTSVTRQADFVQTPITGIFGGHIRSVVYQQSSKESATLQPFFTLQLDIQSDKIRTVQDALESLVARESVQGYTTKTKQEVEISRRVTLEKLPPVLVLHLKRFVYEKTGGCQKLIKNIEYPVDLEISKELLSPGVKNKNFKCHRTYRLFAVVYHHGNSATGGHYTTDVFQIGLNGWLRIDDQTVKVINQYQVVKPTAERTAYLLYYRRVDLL
inactive: erlotinib 0.022 | [1] -0.032 | [2] 0.01 | [3] 0.007 | [4] -0.017 | [5] 0.023 | [6] -0.028 | [7] -0.033 | [8] -0.034 | IRAK-1-4 Inhibitor I -0.005 | ibrutinib -0.038 | [9] 0.001 | ralimetinib -0.019 | [10] -0.014 | [11] -0.006 | [12] -0.025 | [13] 0.018 | [14] 0.003 | [15] 0.018 | [16] 0.008

WDR41 (UniProt Q9HAD4)
UniProt Q9HAD4, sequence (Q9HAD4 whole entry, looked up): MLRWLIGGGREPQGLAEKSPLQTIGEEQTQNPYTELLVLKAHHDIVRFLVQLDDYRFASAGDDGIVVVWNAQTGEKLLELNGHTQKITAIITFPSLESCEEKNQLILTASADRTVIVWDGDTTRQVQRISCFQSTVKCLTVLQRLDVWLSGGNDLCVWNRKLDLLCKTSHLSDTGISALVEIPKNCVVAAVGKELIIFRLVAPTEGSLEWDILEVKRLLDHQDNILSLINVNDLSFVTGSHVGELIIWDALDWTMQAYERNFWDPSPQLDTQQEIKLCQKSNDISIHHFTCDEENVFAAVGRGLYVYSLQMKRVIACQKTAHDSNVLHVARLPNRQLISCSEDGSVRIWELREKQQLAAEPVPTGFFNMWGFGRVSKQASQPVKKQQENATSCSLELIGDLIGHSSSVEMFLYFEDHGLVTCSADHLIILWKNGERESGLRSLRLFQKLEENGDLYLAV
inactive: erlotinib -0.071 | [1] -0.044 | [2] -0.021 | [3] 0.015 | [4] -0.027 | [5] -0.113 | [6] 0.031 | [7] -0.091 | [8] 0.049 | IRAK-1-4 Inhibitor I 0.029 | ibrutinib -0.163 | [9] -0.004 | ralimetinib 0.017 | [10] 0.088 | [11] -0.015 | [12] 0.03 | [13] -0.054 | [14] 0.164 | [15] -0.049 | [16] 0.015

WDHD1 (UniProt O75717)
inactive: erlotinib 0.013 | [1] 0.025 | [2] -0.004 | [3] 0.019 | [4] 0.002 | [5] 0.006 | [6] -0.005 | [7] 0 | [8] 0.025 | IRAK-1-4 Inhibitor I -0.017 | ibrutinib 0.024 | [9] -0.002 | ralimetinib 0.005 | [10] -0.01 | [11] -0.027 | [12] 0.007 | [13] -0.002 | [14] -0.002 | [15] 0.016 | [16] -0.005

YME1L1 (UniProt Q96TA2)
inactive: erlotinib 0.018 | [1] -0.136 | [2] -0.029 | [3] 0.026 | [4] 0.053 | [5] 0 | [6] 0.011 | [7] -0.006 | [8] 0.041 | IRAK-1-4 Inhibitor I 0.033 | ibrutinib -0.04 | [9] -0.008 | ralimetinib -0.006 | [10] -0.043 | [11] 0 | [12] -0.04 | [13] 0.003 | [14] 0.005 | [15] 0.054 | [16] -0.087

XPO6 (UniProt Q96QU8)
inactive: erlotinib 0.091 | [1] -0.024 | [2] -0.028 | [3] 0.031 | [4] -0.012 | [5] -0.003 | [6] -0.072 | [7] -0.007 | [8] -0.028 | IRAK-1-4 Inhibitor I 0.003 | ibrutinib -0.013 | [9] 0.018 | ralimetinib 0.006 | [10] -0.006 | [11] -0.033 | [12] -0.003 | [13] -0.024 | [14] 0.028 | [15] 0.062 | [16] -0.006

USP9X (UniProt Q93008)
inactive: erlotinib 0.034 | [1] 0.013 | [2] -0.008 | [3] 0.015 | [4] 0.014 | [5] 0.003 | [6] -0.019 | [7] -0.005 | [8] -0.013 | IRAK-1-4 Inhibitor I 0.022 | ibrutinib -0.003 | [9] 0.001 | ralimetinib 0.025 | [10] -0.024 | [11] -0.032 | [12] -0.008 | [13] 0.009 | [14] -0.021 | [15] 0.043 | [16] 0.011

WAC (UniProt Q9BTA9)
UniProt Q9BTA9, sequence (Q9BTA9 whole entry, looked up): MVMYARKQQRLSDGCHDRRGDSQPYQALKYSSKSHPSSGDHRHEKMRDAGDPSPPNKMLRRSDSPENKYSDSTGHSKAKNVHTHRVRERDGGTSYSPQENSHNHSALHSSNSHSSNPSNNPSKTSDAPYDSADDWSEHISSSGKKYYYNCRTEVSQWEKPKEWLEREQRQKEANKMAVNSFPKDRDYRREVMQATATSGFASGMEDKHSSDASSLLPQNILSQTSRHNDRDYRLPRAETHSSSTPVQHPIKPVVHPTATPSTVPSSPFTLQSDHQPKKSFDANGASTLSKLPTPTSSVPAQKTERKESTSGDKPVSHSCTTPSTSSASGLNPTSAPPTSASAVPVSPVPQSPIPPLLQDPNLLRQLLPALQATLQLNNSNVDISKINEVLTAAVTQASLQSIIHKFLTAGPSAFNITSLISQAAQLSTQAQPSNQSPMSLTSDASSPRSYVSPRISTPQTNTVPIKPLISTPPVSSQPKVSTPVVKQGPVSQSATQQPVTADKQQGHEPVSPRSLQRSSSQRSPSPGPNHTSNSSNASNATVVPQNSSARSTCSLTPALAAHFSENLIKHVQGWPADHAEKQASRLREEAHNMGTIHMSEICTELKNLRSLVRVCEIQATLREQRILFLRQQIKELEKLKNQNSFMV
inactive: erlotinib 0.027 | [1] 0.004 | [2] 0.027 | [3] 0.092 | [4] -0.064 | [5] 0.008 | [6] -0.076 | [7] 0.051 | [8] 0.015 | IRAK-1-4 Inhibitor I -0.006 | ibrutinib -0.062 | [9] -0.008 | ralimetinib -0.012 | [10] -0.054 | [11] -0.009 | [12] 0.046 | [13] 0.034 | [14] -0.016 | [15] 0.022 | [16] 0.004

ZNF598 isoform 3 (UniProt Q86UK7)
inactive: erlotinib -0.001 | [1] -0.003 | [2] 0.007 | [3] -0.007 | [4] -0.045 | [5] 0.006 | [6] -0.064 | [7] -0.036 | [8] -0.002 | IRAK-1-4 Inhibitor I 0.029 | ibrutinib 0.032 | [9] -0.007 | ralimetinib -0.001 | [10] -0.017 | [11] 0.013 | [12] 0.019 | [13] 0.005 | [14] -0.001 | [15] -0.004 | [16] 0

XPOT (UniProt O43592)
UniProt O43592, sequence (O43592 whole entry, looked up): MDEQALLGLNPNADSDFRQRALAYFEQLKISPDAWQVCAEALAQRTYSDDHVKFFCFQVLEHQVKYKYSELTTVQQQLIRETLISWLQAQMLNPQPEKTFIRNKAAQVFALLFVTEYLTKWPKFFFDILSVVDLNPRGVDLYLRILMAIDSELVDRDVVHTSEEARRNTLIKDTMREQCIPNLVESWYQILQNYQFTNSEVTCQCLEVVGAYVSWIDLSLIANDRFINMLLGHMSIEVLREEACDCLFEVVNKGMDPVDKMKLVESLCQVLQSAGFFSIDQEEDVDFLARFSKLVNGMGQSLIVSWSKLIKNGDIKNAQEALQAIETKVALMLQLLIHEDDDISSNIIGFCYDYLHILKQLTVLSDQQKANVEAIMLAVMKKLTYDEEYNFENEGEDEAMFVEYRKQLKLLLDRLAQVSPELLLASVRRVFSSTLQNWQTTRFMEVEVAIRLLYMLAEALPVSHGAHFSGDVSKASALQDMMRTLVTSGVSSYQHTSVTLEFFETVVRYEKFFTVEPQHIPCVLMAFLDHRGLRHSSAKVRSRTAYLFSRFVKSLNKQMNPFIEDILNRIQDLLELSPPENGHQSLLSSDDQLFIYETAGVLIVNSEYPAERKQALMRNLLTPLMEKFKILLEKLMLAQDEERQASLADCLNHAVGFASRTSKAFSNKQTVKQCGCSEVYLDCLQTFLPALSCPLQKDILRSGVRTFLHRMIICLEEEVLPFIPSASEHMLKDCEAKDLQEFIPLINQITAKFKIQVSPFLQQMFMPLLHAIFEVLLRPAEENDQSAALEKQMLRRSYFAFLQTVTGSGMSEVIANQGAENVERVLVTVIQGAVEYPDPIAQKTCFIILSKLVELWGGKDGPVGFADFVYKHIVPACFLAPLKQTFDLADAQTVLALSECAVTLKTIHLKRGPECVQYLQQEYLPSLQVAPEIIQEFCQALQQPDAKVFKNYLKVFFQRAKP
inactive: erlotinib 0.017 | [1] -0.013 | [2] -0.041 | [3] -0.003 | [4] 0.032 | [5] -0.011 | [6] -0.021 | [7] -0.004 | [8] 0.025 | IRAK-1-4 Inhibitor I 0.016 | ibrutinib -0.012 | [9] 0.009 | ralimetinib 0.006 | [10] -0.038 | [11] -0.014 | [12] 0 | [13] 0.013 | [14] 0.016 | [15] 0.007 | [16] 0.018

USP34 (UniProt Q70CQ2)
inactive: erlotinib 0.043 | [1] 0.018 | [2] -0.039 | [3] 0.029 | [4] -0.008 | [5] 0.012 | [6] -0.002 | [7] 0.003 | [8] 0.003 | IRAK-1-4 Inhibitor I -0.001 | ibrutinib 0.002 | [9] 0.006 | ralimetinib 0.011 | [10] -0.027 | [11] 0.001 | [12] -0.001 | [13] -0.032 | [14] 0.014 | [15] 0.026 | [16] 0

ZFPM1 (UniProt Q8IX07)
inactive: erlotinib 0.015 | [1] 0.039 | [2] 0.047 | [3] -0.041 | [4] 0.005 | [5] -0.01 | [6] 0.021 | [7] 0.031 | [8] -0.01 | IRAK-1-4 Inhibitor I 0.077 | ibrutinib 0.004 | [9] -0.034 | ralimetinib 0.013 | [10] -0.067 | [11] 0.02 | [12] 0.01 | [13] 0.003 | [14] 0.033 | [15] 0 | [16] -0.026

YES1 (UniProt P07947)
active: ibrutinib 0.988 | [10] 0.511
inactive: erlotinib -0.045 | [1] 0.064 | [2] 0.005 | [3] -0.045 | [4] -0.023 | [5] -0.031 | [6] -0.105 | [7] 0.027 | [8] 0.016 | IRAK-1-4 Inhibitor I 0.003 | [9] -0.012 | ralimetinib -0.259 | [11] 0.061 | [12] 0.2 | [13] 0.044 | [14] 0.192 | [15] -0.005 | [16] -0.131
